Screens from PubChem BioAssay.
USP30 block = inhibitors of human USP30 deubiquitinase | Q70CQ3 | inhibition, % at 25 µM | 5.3% of 47,000 active | purified USP30, Ub-rhodamine cleavage fluorescence
USP17 block = blocks human USP17 ubiquitin-rhodamine cleavage; A8MUK1; purified USP17, Ub-rhodamine cleavage fluorescence, 3 h; inhibition, % at 50 µM; 6.5% of 47,000 active; AID 1645855
UCHL1 inh = blocks human UCHL1 ubiquitin-rhodamine cleavage; P09936; purified UCHL1, Ub-rhodamine cleavage fluorescence; inhibition, % at 20 µM; 0.2% of 47,000 active; AID 1645859
USP10 inh = inhibitors of human USP10 deubiquitinase. Q14694. purified USP10, Ub-rhodamine fluorescence, 60 min. inhibition, % at 20 µM. 1.1% of 47,000 active
USP7 inh = inhibitors of human USP7 deubiquitinase; inhibition, % at 20 µM; purified USP7, Ub-rhodamine cleavage fluorescence; AID 1645854; 0.3% of 47,000 active; Q93009
USP8 block = inhibitors of human USP8 deubiquitinase; purified USP8, Ub-rhodamine cleavage fluorescence, 30 min; 4.2% of 47,000 active; AID 1645853; inhibition, % at 20 µM
Target sequence (P40818 whole entry, looked up): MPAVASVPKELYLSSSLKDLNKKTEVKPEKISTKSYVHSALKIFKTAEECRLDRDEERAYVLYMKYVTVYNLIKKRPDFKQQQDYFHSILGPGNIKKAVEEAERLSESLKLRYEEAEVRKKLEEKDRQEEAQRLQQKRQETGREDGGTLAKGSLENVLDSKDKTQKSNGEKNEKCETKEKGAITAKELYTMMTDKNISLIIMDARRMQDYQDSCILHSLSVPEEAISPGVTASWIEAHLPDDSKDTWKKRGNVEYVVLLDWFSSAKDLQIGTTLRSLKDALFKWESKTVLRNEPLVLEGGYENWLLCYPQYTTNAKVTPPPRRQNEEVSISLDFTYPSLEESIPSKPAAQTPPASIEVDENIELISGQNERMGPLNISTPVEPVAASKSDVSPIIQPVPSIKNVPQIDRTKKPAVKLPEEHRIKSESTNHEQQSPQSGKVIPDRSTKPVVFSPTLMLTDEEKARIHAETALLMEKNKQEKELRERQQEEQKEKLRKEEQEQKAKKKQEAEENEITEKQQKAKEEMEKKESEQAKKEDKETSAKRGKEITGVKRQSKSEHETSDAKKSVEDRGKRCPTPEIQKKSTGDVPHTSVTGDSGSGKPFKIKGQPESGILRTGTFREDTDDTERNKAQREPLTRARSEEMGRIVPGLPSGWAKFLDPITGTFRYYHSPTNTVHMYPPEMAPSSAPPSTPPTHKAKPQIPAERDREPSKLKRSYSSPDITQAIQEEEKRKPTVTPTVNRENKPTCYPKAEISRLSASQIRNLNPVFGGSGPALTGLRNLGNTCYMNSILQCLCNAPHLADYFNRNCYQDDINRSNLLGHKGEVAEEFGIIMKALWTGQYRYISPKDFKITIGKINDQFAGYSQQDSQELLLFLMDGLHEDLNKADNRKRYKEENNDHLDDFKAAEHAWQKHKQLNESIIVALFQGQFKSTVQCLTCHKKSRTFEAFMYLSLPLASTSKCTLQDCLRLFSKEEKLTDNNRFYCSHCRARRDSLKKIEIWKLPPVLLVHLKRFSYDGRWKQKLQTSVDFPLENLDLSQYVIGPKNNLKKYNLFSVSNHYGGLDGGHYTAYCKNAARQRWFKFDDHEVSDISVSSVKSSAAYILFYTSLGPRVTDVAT
Numbers stand for hits; . = inactive; / = no result shown. Only some compounds are listed: those with a hit (about 13% of all), similar ones and a draw of the others. No stated cut-off is given here; in the data, active means inhibition above about 30%; inactive means the rest.

SMILES	USP30 block	USP17 block	UCHL1 inh	USP10 inh	USP7 inh	USP8 block
CSc1ccc(CNC(=O)CC2CCN(S(=O)(=O)c3ccc(C)cc3)CC2)cc1	50	.	.	.	.	.
Cc1ccc(NC(=O)Nc2ccc(C)n(CC(=O)Nc3cc(C)ccc3C)c2=O)cc1	65.5	53.8	.	39.1	.	70.1
COc1ccc(CSc2nnc(-c3ccccn3)n2-c2ccc(OC)cc2)cc1	37.6	.	.	.	.	.
O=C(CN1C(=O)c2ccccc2Sc2ccc(C(=O)N3CCCC3)cc21)Nc1ccccc1Cl	.	52.0	.	.	.	.
O=C(Nc1cccc(F)c1)Nc1cccc(-c2nnc(-c3ccccc3)o2)c1	91.3	88.6	.	32.4	.	30.6
COc1ccc(OC)c(NC(=O)c2cc(F)ccc2-n2cnnn2)c1	.	.	.	.	.	.
O=C(Nc1ccccc1N1CCOCC1)Nc1cccc2ccccc12	.	.	.	.	.	.
Cc1nn(-c2ccc(F)cc2)c(C)c1S(=O)(=O)N1CCC(C(=O)NC(C)(C)C)CC1	.	.	.	.	.	.
O=C(Cn1c(CN2CCCCC2)nc2sc3c(c2c1=O)CCCC3)N1CCc2ccccc21	.	.	.	.	.	.
O=C(Cc1ccccc1F)N1CCC2(CC1)CC1(CO2)Nc2ccccc2-n2cccc21 (configuration not stated)	.	53	.	.	.	94
CC(=O)Nc1cccc(NC(=O)CSc2ccc(-c3ccc4c(c3)OCO4)nn2)c1	33	.	.	.	.	33
COc1ccc(NC(=O)c2ccc3[nH]c4c(c3c2)CC(C)CC4)cc1 (configuration not stated)	.	31.5	.	.	.	.
c1ccc2oc(-c3cn[nH]c3)nc2c1	31	.	.	.	.	.
COc1ccc(C(=O)Nc2cc(F)c3[nH]c(=O)ccc3c2)cc1	35.0	38.8	.	.	.	.
Cc1cccc(-c2nc(NC(=O)COc3ccc(F)cc3)no2)c1	68	71	.	.	.	83
COc1ccccc1-c1nc(-c2cn(-c3ccc(C)cc3)nn2)no1	.	62.4	.	.	.	.
CN1C(=O)CCc2cc(NC(=O)c3cc4ccccc4[nH]3)ccc21	.	33.2	.	.	.	.
O=C(CSc1ccc(-c2ccncc2)nn1)Nc1ccc(Cl)cc1	.	32	.	.	.	.
COc1cc2cc3c(nc2cc1OC)OCCN(CC1CC1)C3	.	.	.	.	.	.
COc1ccc(C(=O)Nc2n[nH]c(C)c2-c2cccc(C)c2)c(OC)c1	72	.	.	.	.	.
COc1ccc(C(=O)/C=C\c2cn(-c3ccccc3)nc2-c2cccs2)cc1	.	.	.	.	.	.
O=C1c2ccc(O)cc2OCC1c1ccc(O)cc1 (configuration not stated)	.	.	.	.	.	.
O=c1c2ccccc2nc(CSc2nc3ccc4[nH]snc4c3n2)n1-c1ccccc1	37	51	.	.	.	.
C/C=C/C=C/C(O)=C1/C(=O)[C@@]2(C)C(=O)[C@@](C)(O)[C@@H]1[C@H]1[C@]2(C(=O)CC/C=C/C)C(=O)C(C)=C(O)[C@@]1(C)O	.	.	.	.	.	.
CSCCC(NS(=O)(=O)c1cccc(Cl)c1)c1nnc2ccccn12 (configuration not stated)	.	.	.	.	.	.
SMILES	USP30 block	USP17 block	UCHL1 inh	USP10 inh	USP7 inh	USP8 block
Cc1ccc(N2CCN(CCc3nc4cc(NC(=O)Nc5ccccc5)ccc4n3C)CC2)cc1	.	43	.	.	.	.
CN(C(=O)COc1ccc(-n2cnnn2)cc1)C(c1ccccc1)c1ccccc1	35.6	.	.	.	.	.
CCNc1nc(N2CCCCCC2)nc(-n2cnc(SC)n2)n1	30.4	.	.	.	.	.
O=C(Cn1c(=O)n(CC2CCC(C(=O)NCCc3ccccc3)CC2)c(=O)c2ccccc21)Nc1ccccc1F (configuration not stated)	.	.	.	.	.	.
COc1cccc(C(=O)Nc2cccc(N3CCCC3=O)c2)c1OC	.	.	.	.	.	.
CC(=O)NC(Cc1ccc(C)cc1)C(=O)NC1CCN(C(=O)Nc2ccc(C)cc2)CC1 (configuration not stated)	.	.	.	.	.	.
CC(=O)NC(Cc1ccc(C(C)C)cc1)C(=O)NC1CCN(c2ncccn2)CC1 (configuration not stated)	.	.	.	.	.	.
CNC(=O)c1cc2c(=O)n3cccc(C)c3nc2n1Cc1ccccc1	.	79.6	.	.	.	.
Cc1nn(-c2ccc(F)cc2)c(Cl)c1C(=O)NC1CCCc2ccccc21 (configuration not stated)	.	.	.	.	.	.
NS(=O)(=O)c1ccc(CCNC(=O)c2nc(-c3ccccc3)n(-c3ccccc3)n2)cc1	.	.	.	.	.	.
COc1ccc(-c2cnc(N)nc2C2CCCN(C(=O)c3cccnc3)C2)cc1 (configuration not stated)	.	.	.	.	.	.
Cn1c(=O)c2nc(-c3ccc(Cl)cc3)nnc2n(C)c1=O	.	.	32	40	.	99
Cc1cnc(C(=O)N2CCC(c3nc(N(C)C)ncc3-c3ccc(F)cc3)CC2)cn1	.	.	.	.	.	.
c1ccc(CCNc2nc(-c3ccccc3)no2)cc1	.	.	.	.	.	.
CC(Cc1ccco1)NC(=O)c1cccc(NC(=O)c2nnc(C3CC3)s2)c1 (configuration not stated)	.	31.3	.	.	.	.
CNC(=O)NC(=O)CSc1nnc(-c2ccc(Cl)cc2)o1	.	33	.	.	.	.
COc1ccc(-c2ocnc2C(=O)Nc2cccc(Cl)c2C)cc1OC	58.4	.	.	.	.	.
Cc1nc(C2COCCN2C(=O)c2ccc3c(c2)OCO3)cc(=O)[nH]1 (configuration not stated)	.	.	.	.	.	.
O=C(Nc1ccccc1)Nc1ccc(F)c(-c2nnc(-c3ccccc3)o2)c1	.	.	.	.	.	.
CC(=O)O[C@H]1C=CC(=O)O[C@H]1[C@@H]1O[C@H]1C	.	.	.	.	.	.
Cc1cc(-c2cnc(N3CCCCC3)nc2C2CCN(c3ncccn3)CC2)on1	.	.	.	.	.	.
Cc1cc(C(=O)N2CC[C@@H]3CN(CCc4ccccc4)S(=O)(=O)[C@@H]3CC2)no1	.	.	.	.	.	.
CCOC(=O)C1=C(CN2CCN(c3ccc(F)cc3)CC2)NC(=O)NC1c1ccc(OC)cc1 (configuration not stated)	34	36	.	.	.	.
O=C1CN(C(=O)COc2ccc(Cl)cc2)C(c2ccccc2)c2cc(Cl)ccc2N1 (configuration not stated)	.	.	.	.	.	.
CN(C)C(=O)N1CCN(S(=O)(=O)c2ccccc2)CC2(CC(=O)N(C)C2)C1 (configuration not stated)	.	.	.	.	.	.
Cc1ccc(NC(=O)C2CCN(c3c(C(=O)N4CCOCC4)cnc4snc(C)c34)CC2)c(C)c1	.	.	.	.	.	.
CC(O)[C@H](NC(=O)C1(c2ccccc2)CCN(C(=O)[C@H]2CSCN2C(=O)OC(C)(C)C)CC1)C(=O)O (some centres not stated)	.	.	.	.	.	.
NC(=O)C1CCN(C(=O)c2nnn(-c3ccc(OC(F)(F)F)cc3)n2)CC1	.	.	.	.	.	.
